# Screens from PubChem.
# Hits are enriched below; roughly 4% of the tested compounds scored in any of these assays.
# DUSP3 inh – VHR1 phosphatase inhibitors, primary screen, biochemical, absorbance, uHTS. recombinant VHR phosphatase, pNPP absorbance. inhibition, % at 13.3 µM. 0.52% of 290,000 active. AID 1654, 2009; in the data active = inhibition above about 50%
# Anthrax LF prot – Bacillus anthracis LF protease inhibitors, primary screen, biochemical, multiplex microsphere, MLPCN library; inhibition, % at 10 µM; 0.12% of 360,000 active; Lethal factor (Bacillus anthracis), P15917; multiplex microsphere protease cleavage assay; also: plate controls were buffer without enzyme for full effect and enzyme alone for no effect
# BoNT F protease – BoNT/F light chain protease inhibitors, primary screen, biochemical, flow cytometry, MLPCN library | Botulinum neurotoxin type F light chain protease (Clostridium botulinum) | Multiplex microsphere protease cleavage assay | 0.22% of 360,000 active | inhibition, % at 10 µM; in the data active = inhibition above about 35%, passing the limit was not always enough; inconclusive = no clear call, values can overlap the other calls; also: plate controls were buffer without enzyme for full effect and enzyme alone for no effect
# Autofluor counter – compound fluorescence in toxin protease inhibitor counterscreen | compound autofluorescence counterscreen, microsphere flow cytometry; stronger effect = higher value | fluorescence intensity (concentration not given with the values) | 3.1% of 360,000 active | AID 624483; in the data active = fluorescence intensity above about 16000; inconclusive = no clear call, values can overlap the other calls
# BoNT-A LC inh2 – BoNT/A light chain protease inhibitors, primary screen, biochemical, flow cytometry, MLPCN library. 0.17% of 360,000 active. inhibition, % at 10 µM. multiplex microsphere protease substrate cleavage; also: plate controls were buffer without enzyme for full effect and enzyme alone for no effect
# MazEF act – activators of E. coli MazEF toxin-antitoxin RNase, primary screen, biochemical, fluorescence, uHTS | activation, % at 20 µM | AID 504720, 2011 | Endoribonuclease toxin MazF (Escherichia coli (strain K12)), P0AE70 | 0.32% of 350,000 active | FAM/BHQ RNA-DNA oligo cleavage fluorescence, 5 h; in the data active = activation above about 50%
# * marks the source's active call; other numbers are inactive results; u = inconclusive; x = not tested or not shown. Rule as the data show it, unless noted: active = inhibition above about 30%; inconclusive = no clear call, values can overlap the other calls; inactive = below that.
SMILES,DUSP3 inh,Anthrax LF prot,BoNT F protease,Autofluor counter,BoNT-A LC inh2,MazEF act
COC(=O)c1ccc(N2CCC(c3cc(-c4ccc(OC)cc4)n[nH]3)CC2)c([N+](=O)[O-])c1,8.2,-5.2,-5.7,23463*,-1.8,4.3
Cc1cccc(NC(=O)Cn2c(=O)n(CCC(=O)NC3CCCC3)c(=O)c3ccccc32)c1,0.3,-7.1,-3.3,7057,-0.8,83.6*
O=C(Nc1ccon1)c1ccccc1F,25.4,2.8,-1.2,23297*,0.7,-3.6
O=C(CN1CCOCC1)Nc1nc(-c2ccccc2)cs1,18.2,3.6,-5.6,4108,-2.7,-2.5
CC1CCC/C(=N\NS(=O)(=O)c2ccccc2)C1 (stereo not given),12.0,-4.2,-0.3,4702,-0.2,28.1
Cc1ccc(-c2nc(CSCC(=O)NCCCN3CCOCC3)c(C)o2)cc1,32.2,4.5,-5.4,9573,1.2,-6.1
O=C(CCNC(=O)Cn1ccc2ccccc2c1=O)NCCN1CCc2ccccc2C1,-5.8,1.9,-34.3,3690,-1.0,-4.2
CSc1ccccc1C(=O)Nc1ccccc1C(=O)N1CCCC1,21.2,-4.2,-1.6,4132,-0.3,-2.2
CC(C)(C)c1ccc(C(=O)Nc2ccc(CN3CCS(=O)(=O)CC3)cc2)cc1,-15.2,-9.6,u,u,-5.0,-5.8
O=C(NCc1ccco1)C1Cc2ccccc2CN1S(=O)(=O)c1ccccc1F (stereo not given),x,1.6,-3.4,23284*,-2.4,-8.1
O=C(Nc1ccc2c(c1)OCO2)c1cccc(S(=O)(=O)N2CCCC2)c1,-4.9,-6.8,-0.3,21861*,2.3,-0.4
COc1ccc(OS(=O)(=O)c2ccc(N3C(=O)CCC3=O)cc2)cc1,20.3,-17.0,-5.3,3689,0.0,1.9
CC1CCC(=NNS(=O)(=O)c2ccc([N+](=O)[O-])cc2)CC1 (stereo not given),x,-4.4,1.4,4177,0.8,110.2*
COc1ccc(NS(=O)(=O)c2c(C)cc(C)cc2C)cc1,2.4,-5.0,-3.6,3419,-0.7,-1.6
O=C(N/N=C/c1ccco1)c1ccncc1,10.5,0.4,-1.3,24013*,-1.8,-3.6
O=C(CSc1nnc(SCc2ccc(Cl)cc2)s1)N/N=C/c1c[nH]c2ccccc12,x,1.4,-3.3,2067,0.0,64.0*
CCc1ccc(C2C3=C(CC(C)(C)CC3=O)Nc3c2c(=O)[nH]c2nc(C)nn32)cc1 (stereo not given),42.8,-1.3,-8.3,21959*,u,0.5
CCn1c(CSCc2ccccc2)n[nH]c1=S,-6.6,-3.4,-3.6,4853,-0.5,4.9
C=C(c1ccccc1)c1ccc(N(C)C)cc1,x,-0.3,10.9,4239,0.4,-4.0
CC1=C(C(=O)NCc2ccccc2)C(c2ccc(C)o2)n2ncnc2N1 (stereo not given),17.6,0.8,2.1,20601*,u,3.6
O=C(N/N=C/c1c(O)ccc2ccccc12)c1cccc(C(F)(F)F)c1,8.1,1.2,0.4,2696,13.7,75.3*
COc1ccccc1N1C(N)=NC(N)=NC12CCCCC2,-5.3,8.4,u,4119,1.2,3.5
COc1ccc(CN2CCN(Cc3cc4ccccc4o3)CC2CCO)cc1C (stereo not given),59.1*,-8.0,-26.1,3966,-2.5,0.1
CCOC(C(=O)OCCCN(CC)CC)(c1ccccc1)c1ccccc1,2.7,-0.2,0.9,2031,0.4,1.8
O=C(NCC1CCCO1)C(c1cccs1)N(Cc1cccs1)C(=O)c1ccc(-c2ccccc2)[nH]1 (stereo not given),6.8,0.3,-0.6,2326,0.7,-17.1
COc1cccc(CNC(=O)c2cccc(Br)c2)c1,5.4,-0.4,-10.8,2471,-1.3,0.2
O=C1C2C3C=CC(C3=C(c3ccccc3)c3ccccc3)C2C(=O)N1CCO (stereo not given),10.5,-1.3,-0.4,16812*,-0.8,3.1
CC(C)(C)c1ccc(-c2nc3cc(N)ccc3o2)cc1,4.4,-12.5,-33.0,3634,-0.1,6.5
Cc1ccc(OCCNC(=O)C2CC(=O)N(c3ccc(C)cc3)C2)cc1 (stereo not given),30.5,6.0,-5.4,2721,0.9,-1.5
COc1ccc(-c2[nH]nc3c2C(c2ccsc2)C(C#N)=C(N)O3)cc1 (stereo not given),37.0,-4.1,-3.9,16667*,-1.1,1.3
